This passage reports Percent Effect results from ChEMBL document CHEMBL3988442, “University of Dundee, Small-Polar-MMV Screening Library” (2021).

For some of these results: Potency and affinity values are given separately.

Set-up in all cases: scale not given: direction of the effect not stated beside the values
Assay [1] addresses Protein translocase subunit SecA (Escherichia coli (strain K12)) (UniProt P10408). Put plainly: Assay to Identify E. coli SecA ATPase Inhibitors. Type of assay: functional. The conditions noted are these: 30 µM.
Assay [2] addresses T1, Ubiquitin-activating enzyme e1, putative (Leishmania donovani (strain BPK282A1)) (UniProt E9BSI1).
T1 sequence (whole entry): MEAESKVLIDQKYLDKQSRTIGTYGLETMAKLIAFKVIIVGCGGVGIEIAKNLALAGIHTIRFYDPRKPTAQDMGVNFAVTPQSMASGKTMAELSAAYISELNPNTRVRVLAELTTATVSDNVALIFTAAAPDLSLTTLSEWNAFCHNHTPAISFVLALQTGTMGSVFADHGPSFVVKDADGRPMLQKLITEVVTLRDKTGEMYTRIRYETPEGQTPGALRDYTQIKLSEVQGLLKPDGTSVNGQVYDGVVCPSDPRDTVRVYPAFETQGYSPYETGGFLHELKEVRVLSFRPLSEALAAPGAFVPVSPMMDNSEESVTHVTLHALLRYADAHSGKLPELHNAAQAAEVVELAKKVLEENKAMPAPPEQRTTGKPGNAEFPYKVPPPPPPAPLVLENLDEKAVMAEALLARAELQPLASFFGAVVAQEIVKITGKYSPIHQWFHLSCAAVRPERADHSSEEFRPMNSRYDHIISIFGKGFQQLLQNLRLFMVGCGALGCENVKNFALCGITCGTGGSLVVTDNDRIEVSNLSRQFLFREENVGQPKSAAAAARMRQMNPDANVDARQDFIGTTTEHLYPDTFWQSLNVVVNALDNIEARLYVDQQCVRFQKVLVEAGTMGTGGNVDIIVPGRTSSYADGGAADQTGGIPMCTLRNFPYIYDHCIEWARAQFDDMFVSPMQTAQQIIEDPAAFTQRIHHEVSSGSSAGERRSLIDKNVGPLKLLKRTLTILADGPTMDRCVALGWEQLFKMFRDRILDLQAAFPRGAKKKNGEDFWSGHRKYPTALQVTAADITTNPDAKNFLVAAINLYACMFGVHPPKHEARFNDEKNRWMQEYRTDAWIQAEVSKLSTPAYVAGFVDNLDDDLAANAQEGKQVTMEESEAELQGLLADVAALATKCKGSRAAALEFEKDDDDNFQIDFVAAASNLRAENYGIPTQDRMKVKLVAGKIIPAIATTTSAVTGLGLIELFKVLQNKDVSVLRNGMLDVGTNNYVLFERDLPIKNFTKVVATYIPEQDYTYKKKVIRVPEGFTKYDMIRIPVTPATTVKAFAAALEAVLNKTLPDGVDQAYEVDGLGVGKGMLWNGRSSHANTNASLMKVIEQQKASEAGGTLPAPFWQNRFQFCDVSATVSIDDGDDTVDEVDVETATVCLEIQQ
The experiment in a line: Leishmania donovani Ubiquitin Activating Enzyme (LdE1). As to conditions: 30 µM. Type of assay: functional.

Assay [3] concerns the target T2, Aspartate--tRNA(Asp/Asn) ligase (Mycobacterium tuberculosis (strain ATCC 25618 / H37Rv)) (UniProt P9WFW3). Further: in the data most compounds retested in dose-response had high values.
T2 sequence (whole entry): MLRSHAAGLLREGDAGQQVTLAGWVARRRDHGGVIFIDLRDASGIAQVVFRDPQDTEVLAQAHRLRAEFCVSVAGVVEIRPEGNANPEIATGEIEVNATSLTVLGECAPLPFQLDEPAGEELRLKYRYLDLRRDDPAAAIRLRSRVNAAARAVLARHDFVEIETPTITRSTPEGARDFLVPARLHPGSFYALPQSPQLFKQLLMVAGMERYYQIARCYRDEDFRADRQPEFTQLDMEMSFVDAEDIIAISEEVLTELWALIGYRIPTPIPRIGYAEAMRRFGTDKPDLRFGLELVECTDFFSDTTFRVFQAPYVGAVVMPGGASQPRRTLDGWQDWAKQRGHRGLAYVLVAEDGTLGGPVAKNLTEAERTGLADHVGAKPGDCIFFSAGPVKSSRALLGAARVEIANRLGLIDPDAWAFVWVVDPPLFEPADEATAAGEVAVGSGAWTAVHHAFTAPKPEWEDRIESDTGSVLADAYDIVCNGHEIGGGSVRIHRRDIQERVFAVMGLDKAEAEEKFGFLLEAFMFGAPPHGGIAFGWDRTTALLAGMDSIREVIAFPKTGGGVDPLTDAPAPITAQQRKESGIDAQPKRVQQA
Put plainly: Assay for Asp RNA synthetase-1 from Mycobacterium tuberculosis. The format is functional. The conditions noted are these: 30 µM.

Assay [4] concerns the target Sialic acid-binding Ig-like lectin 9 (Homo sapiens) (UniProt Q9Y336). The experiment in a line: Hs-Siglec9 ALPHAscreen SOP 20170721. As to conditions: 10 µM. In general terms: Bead proximity is the source of the signal in Alpha formats.
The next assay has as its system Trypanosoma cruzi. Put plainly: Trypanosoma cruzi phosphomannomutase and mannose-1-phosphate guanylyltransferase assay. Type of assay: functional. The conditions noted are these: 10 µM.
In assay [5] the target is T3, Arginase-2, mitochondrial (Homo sapiens) (UniProt P78540).
T3 sequence (whole entry): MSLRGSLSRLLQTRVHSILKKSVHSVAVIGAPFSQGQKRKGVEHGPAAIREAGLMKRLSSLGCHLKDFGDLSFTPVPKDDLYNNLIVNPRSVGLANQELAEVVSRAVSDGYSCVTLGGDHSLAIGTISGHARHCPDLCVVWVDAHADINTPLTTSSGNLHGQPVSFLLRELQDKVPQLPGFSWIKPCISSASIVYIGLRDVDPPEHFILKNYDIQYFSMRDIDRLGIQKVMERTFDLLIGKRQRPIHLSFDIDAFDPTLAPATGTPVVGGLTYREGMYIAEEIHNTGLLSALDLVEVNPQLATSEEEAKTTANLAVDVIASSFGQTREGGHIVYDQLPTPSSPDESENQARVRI
Put plainly: in vitro enzyme assay to detect the production of urea directly proportional to the activity of Arginase II. Further: in the data most compounds retested in dose-response had high values. As to conditions: 33.3 µM. The format is functional.

Assay [6] deals with T4, Proteasome subunit beta (Trypanosoma cruzi) (UniProt O96673).
T4 sequence (whole entry): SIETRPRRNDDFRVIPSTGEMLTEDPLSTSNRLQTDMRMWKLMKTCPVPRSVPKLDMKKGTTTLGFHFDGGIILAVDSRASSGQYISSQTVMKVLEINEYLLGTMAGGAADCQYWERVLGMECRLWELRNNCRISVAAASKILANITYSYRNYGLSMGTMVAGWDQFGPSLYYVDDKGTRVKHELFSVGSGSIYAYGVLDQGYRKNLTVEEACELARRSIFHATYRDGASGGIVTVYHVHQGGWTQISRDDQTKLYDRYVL
Put plainly: Trypanosoma cruzi proteasome chymotrypsin-like activity (TcProtChymo) assay. Further: in the data most compounds retested in dose-response had high values. The conditions noted are these: 9.37 µM. The format is functional.

For another assay, the species on record is Homo sapiens. The experiment in a line: To identify inhibition of the IFN signalling (Jak-Stat) pathway via expression of an eGFP reporter gene under the control of an IFN-stimulated response element (ISRE) containing MxA promoter. Type of assay: functional. As to conditions: 30 µM. On the technique in general: In a reporter assay the amount or activity of a reporter protein is the signal.

The target of assay [7] is Shiga toxin 2 (Escherichia coli O157:H7) (UniProt P09385+P09386). The experiment in a line: E. coli 0.157:H7 Shiga Toxin SOP - stx2 screening assay. As to conditions: 30 µM. Type of assay: functional.
For assay [8], the target named is T5, Tyrosyl-tRNA synthetase, putative (Trypanosoma cruzi (strain CL Brener)) (UniProt Q4DSP6).
T5 sequence (whole entry): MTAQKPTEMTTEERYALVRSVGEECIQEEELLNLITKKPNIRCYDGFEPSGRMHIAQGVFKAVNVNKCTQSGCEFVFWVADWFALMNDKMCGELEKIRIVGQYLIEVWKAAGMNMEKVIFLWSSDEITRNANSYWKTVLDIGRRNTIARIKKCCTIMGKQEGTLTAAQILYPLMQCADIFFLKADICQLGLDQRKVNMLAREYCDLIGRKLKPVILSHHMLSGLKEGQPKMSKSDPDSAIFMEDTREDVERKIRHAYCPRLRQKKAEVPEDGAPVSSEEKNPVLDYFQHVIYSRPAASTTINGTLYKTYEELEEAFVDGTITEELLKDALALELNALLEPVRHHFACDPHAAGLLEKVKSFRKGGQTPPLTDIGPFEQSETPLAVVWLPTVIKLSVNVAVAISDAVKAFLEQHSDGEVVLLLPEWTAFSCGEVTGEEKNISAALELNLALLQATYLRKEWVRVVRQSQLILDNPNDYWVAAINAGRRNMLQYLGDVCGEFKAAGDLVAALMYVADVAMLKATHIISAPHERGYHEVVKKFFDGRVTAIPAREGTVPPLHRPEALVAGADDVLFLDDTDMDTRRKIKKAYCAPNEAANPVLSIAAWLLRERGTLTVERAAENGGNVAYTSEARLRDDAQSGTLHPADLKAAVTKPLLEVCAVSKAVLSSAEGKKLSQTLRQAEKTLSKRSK
The experiment in a line: Trypanosoma cruzi tyrosyl tRNA synthetase (TcYRS) _High Tyrosine SOP. Further: in the data most compounds retested in dose-response had high values. Type of assay: functional. The conditions noted are these: 30 µM.

Assay [9] deals with T5, Tyrosyl-tRNA synthetase, putative (Trypanosoma cruzi (strain CL Brener)). The experiment in a line: Trypanosoma cruzi tyrosyl tRNA synthetase (TcYRS) SOP. Type of assay: functional. The conditions noted are these: 30 µM.
Assay [10] deals with Chromo domain-containing protein 1 (Saccharomyces cerevisiae (strain ATCC 204508 / S288c) (Baker's yeast)) (UniProt P32657). Put plainly: ScCHD-1 Enzyme Inhibition Assay. Further: in the data most compounds retested in dose-response had high values. The format is functional. The conditions noted are these: 30 µM.
Assay [11] has as its target AMP-activated protein kinase, AMPK (Homo sapiens) (UniProt P54646+O43741+P54619+Q9UGJ0+Q9Y478+Q13131+Q9UGI9). Put plainly: AMP-dependent Kinase enzyme assay. An in vitro enzyme assay that detects ADP turnover that is directly proportional to AMPK activity. This uses naive AMPK that is activated during the assay with MK-8722. The format is functional. The conditions noted are these: 30 µM.

Chain of Sialic acid-binding Ig-like lectin 9 (Homo sapiens) (Q9Y336 whole entry): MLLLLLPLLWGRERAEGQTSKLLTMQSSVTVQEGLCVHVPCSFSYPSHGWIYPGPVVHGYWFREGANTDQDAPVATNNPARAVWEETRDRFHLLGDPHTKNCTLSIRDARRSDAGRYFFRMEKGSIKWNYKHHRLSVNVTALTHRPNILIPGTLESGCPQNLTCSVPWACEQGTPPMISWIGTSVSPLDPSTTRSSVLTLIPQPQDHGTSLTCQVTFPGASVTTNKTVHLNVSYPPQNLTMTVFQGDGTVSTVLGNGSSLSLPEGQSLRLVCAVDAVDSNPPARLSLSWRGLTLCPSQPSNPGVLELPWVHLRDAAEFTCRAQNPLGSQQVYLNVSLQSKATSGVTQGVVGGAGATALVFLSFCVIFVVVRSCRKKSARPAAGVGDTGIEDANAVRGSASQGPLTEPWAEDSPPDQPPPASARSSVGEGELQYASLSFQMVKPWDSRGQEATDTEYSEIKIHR
Chain of Chromo domain-containing protein 1 (Saccharomyces cerevisiae (strain ATCC 204508 / S288c) (Baker's yeast)) (P32657 whole entry, the tested form may be a part): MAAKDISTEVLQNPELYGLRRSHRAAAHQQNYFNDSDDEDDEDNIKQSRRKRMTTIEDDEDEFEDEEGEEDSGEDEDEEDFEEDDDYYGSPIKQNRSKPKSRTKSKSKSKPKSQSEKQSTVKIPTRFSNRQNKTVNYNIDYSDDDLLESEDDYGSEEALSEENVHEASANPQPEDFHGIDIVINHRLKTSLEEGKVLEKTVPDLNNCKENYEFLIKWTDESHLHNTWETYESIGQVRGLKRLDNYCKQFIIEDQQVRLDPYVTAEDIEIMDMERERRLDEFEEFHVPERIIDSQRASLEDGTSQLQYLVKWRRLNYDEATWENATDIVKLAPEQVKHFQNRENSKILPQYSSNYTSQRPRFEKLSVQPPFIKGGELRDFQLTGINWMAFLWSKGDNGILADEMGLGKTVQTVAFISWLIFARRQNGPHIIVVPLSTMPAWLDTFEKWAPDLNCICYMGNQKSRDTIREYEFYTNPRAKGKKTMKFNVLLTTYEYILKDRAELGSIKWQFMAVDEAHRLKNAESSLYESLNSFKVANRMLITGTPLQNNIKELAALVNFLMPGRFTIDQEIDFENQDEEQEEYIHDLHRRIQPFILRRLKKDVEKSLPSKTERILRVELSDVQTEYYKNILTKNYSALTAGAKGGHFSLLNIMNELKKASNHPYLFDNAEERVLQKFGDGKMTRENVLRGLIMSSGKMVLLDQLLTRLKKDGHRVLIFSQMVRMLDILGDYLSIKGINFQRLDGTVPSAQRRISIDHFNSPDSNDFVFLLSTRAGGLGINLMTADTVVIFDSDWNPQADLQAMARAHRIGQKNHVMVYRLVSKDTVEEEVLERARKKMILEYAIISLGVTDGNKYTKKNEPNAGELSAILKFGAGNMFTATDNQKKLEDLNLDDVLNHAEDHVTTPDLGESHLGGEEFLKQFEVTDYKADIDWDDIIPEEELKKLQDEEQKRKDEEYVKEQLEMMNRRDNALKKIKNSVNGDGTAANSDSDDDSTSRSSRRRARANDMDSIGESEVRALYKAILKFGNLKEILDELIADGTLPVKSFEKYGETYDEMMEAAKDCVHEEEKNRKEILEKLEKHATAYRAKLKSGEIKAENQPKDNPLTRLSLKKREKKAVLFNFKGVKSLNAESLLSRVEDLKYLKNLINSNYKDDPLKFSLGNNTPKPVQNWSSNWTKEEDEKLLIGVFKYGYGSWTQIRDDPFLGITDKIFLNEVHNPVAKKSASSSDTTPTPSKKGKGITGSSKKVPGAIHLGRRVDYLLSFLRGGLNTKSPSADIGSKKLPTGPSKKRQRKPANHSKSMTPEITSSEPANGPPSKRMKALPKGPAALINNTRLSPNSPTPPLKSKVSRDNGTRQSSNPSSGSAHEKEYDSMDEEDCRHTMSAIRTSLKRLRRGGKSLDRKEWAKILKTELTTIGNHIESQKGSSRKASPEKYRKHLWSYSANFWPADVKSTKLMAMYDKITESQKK
Chain of Protein translocase subunit SecA (Escherichia coli (strain K12)) (P10408 whole entry): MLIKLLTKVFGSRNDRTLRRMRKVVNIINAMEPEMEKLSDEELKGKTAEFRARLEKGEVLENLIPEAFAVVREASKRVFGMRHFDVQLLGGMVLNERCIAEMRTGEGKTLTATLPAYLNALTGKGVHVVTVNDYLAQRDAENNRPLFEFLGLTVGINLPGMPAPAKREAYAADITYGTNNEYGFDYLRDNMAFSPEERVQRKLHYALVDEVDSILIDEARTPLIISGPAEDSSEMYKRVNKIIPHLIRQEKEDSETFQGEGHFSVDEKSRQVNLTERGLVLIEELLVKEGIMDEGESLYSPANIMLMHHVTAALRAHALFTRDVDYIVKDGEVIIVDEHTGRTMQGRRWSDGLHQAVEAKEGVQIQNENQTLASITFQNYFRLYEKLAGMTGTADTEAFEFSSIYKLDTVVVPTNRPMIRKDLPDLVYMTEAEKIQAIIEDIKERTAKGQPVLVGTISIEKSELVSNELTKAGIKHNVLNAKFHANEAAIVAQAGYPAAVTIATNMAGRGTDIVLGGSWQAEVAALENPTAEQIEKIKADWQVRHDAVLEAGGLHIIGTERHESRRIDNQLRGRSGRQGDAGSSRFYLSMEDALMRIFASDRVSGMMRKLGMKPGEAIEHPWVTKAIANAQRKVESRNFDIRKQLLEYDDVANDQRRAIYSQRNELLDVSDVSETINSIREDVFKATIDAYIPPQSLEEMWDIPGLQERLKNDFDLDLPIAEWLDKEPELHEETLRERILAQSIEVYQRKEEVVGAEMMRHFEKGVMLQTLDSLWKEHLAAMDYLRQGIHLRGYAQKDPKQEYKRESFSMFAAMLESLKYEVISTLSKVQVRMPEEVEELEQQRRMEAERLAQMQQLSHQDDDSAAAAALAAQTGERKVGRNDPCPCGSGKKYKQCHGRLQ

For the compound `COc1ccc(C(=O)C2CCCN(CCCn3cccn3)C2)c(OC)c1` (stereo unspecified), the Percent Effect in assay [1] was -4.85%; in assay [2], 5.41%; in [3], -0.805%; in assay [4], 13.1%; in the assay on Trypanosoma cruzi it was 7.27%; in [5] it was 25.5%. Besides, the Percent Effect in [6] was 7.71%; in the assay filed under Homo sapiens, 3.33%; in [7], -4.88%; in assay [8], 6.92%; in assay [9] it was 17.1%; in [10] it was 77.1%.

Consider `Cc1noc(C)c1CN1CCCC2(CCN(C(=O)CC3CC3)C2)C1` (stereo unspecified), for which the Percent Effect in [1] was -8.86%; in assay [2], 3.9%; in [3], 1.46%; in assay [4] it was 3.29%; in the assay with Trypanosoma cruzi, -0.375%; in assay [5], 2.74%. The Percent Effect is 1.97% in assay [6]; 12.4% in the assay listed under Homo sapiens; -4.85% in assay [7]; 1.93% in [8]; -10% in assay [9]; -8.2% in assay [10].

As to `O=C1CO[C@@H]2CN(Cc3cccs3)C[C@H]2N1Cc1ccncc1`, the Percent Effect is -2.47% in assay [1]; 14.3% in assay [2]; 9.56% in assay [3]; -8.26% in assay [4]; -2.63% in the assay on Trypanosoma cruzi; 10.9% in [5]. In addition, the Percent Effect in assay [6] is 21.8%; in the assay listed under Homo sapiens, -2.63%; in assay [7], -17.5%; in assay [8], 12.1%; in assay [9] it was 10.3%; in assay [10], 3.61%.

Turning to `Cc1nc(C)c(CC(=O)N2C[C@@H]3CC[C@H](C2)N(CC2CCC2)C3)c(=O)[nH]1`, the Percent Effect is -2.23% in assay [1]; 18.9% in assay [2]; -2.78% in [3]; -35.4% in assay [11]; 21.6% in assay [4]; 4.2% with Trypanosoma cruzi. The Percent Effect in assay [5] is 16.1%; in assay [6], 16.2%; in the assay filed under Homo sapiens it was -15.8%; in [7], 5.33%; in assay [8] it was 4.3%; in assay [9], 18.5%. Moreover, the Percent Effect in [10] is -11.7%.

In the case of `Cc1noc(C)c1CN1CCO[C@H]2CN(CC3CC3)C[C@H]21`, the Percent Effect in assay [1] was -4.84%; in assay [2], 11.7%; in [3] it was -1.48%; in assay [4] it was 9.57%; with Trypanosoma cruzi it was 4.58%; in assay [5], 3.24%. Moreover, the Percent Effect in assay [6] is 18.4%; in the assay listed under Homo sapiens it was 2.94%; in assay [7], -2.75%; in [8] it was 8.95%; in assay [9] it was 20.5%; in assay [10], 12.9%.
